The full list was thinned out, with hits kept by preference.
Pf Dd2 inh = blocks in vitro growth of P. falciparum Dd2 | Potency, µM (titrated, usually from 28.9 µM), for the others: at the top dose activity, negative = inhibition, usual class: inhibitors | 120,000 compounds, 4.3% hits | P. falciparum Dd2 growth, SYBR Green, 72 h; active = well fitted inhibition curve with a large enough effect;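 also: plate controls were DMSO vehicle for no effect and reference drug for full effect; nearly all actives have a fitted effect of over 65% in size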
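Infected erythrocytes (Dd2, 0.3% parasitemia, 2.5% hematocrit final) are added to compound in RPMI-1640/Albumax II medium, grown 72 h at 37C in low oxygen, then lysed with saponin/Triton-X containing SYBR Green and read by fluorescence.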
Starred values were filed as active, the others as inactive; i = inactive; [ ] = another dose, or the depositor's remark. Potency is read from the fitted curve at half-maximal effect.

SMILES	Pf Dd2 inh
O=C(Nc1cccc2ccccc12)N[C@H]1CO[C@H]2[C@@H]1OC[C@@H]2Nc1nccc(-c2cccs2)n1	i
COCCOCc1nc(C2CCCCN2S(=O)(=O)c2cccc(OC)c2)no1 (stereo not drawn)	-22%
COc1ccc(CN2CCc3nc(C)nc(-c4ccc(O)cc4)c3C2)cc1	i
COc1ccccc1-c1nc(SCC(=O)c2ccccc2)n[nH]1	-13%
CC(=O)Nc1ccc(Nc2ncnc3c2c(-c2ccccc2)cn3-c2ccc(C)c(Cl)c2)cc1	7.1µM*
COc1cc(NC(=O)O[C@@H]2CC[C@]3(C)C(CC[C@@H](O)[C@H]3CC(=O)N3CCCC3)[C@]2(C)CO)cc(OC)c1 (stereo partly drawn)	-14%
COc1ccc(NC(=O)[C@@H]2C[C@@H](c3ccc(F)cc3)N(Cc3ccccc3)C2)cc1OC	10µM*
Cc1cc(F)ccc1NC(=O)CCSc1nc(-c2ccco2)cc(C(F)(F)F)n1	8.9µM*
CCOc1ccccc1CN(CCc1ccc2c(c1)OCO2)Cc1cc(OC)c(OC)cc1OC	4µM*
c1ccc(Nc2cc3c(cn2)CN(CC2CC2)CCN3)cc1	13µM*
O=C(c1ccc(Cl)cc1)N1CC2(CCN(C3COC3)C2)Cc2ccccc21 (stereo not drawn)	-23%
CC(=O)Nc1ccc(CN2CCCC3(Cc4ccccc4CNC3=O)C2)cc1 (stereo not drawn)	-16%
O=C(Nc1cccc(F)c1)[C@@H]1C[C@@H](c2ccc(F)cc2)N([S+](=O)([O-])c2ccccc2)C1	-27%
O=C(NCCc1ccccn1)c1ccc(OC2CCNCC2)nc1	-8%
Cc1ccc(-c2ccc(C=O)cc2)cc1Cl	8%[44.1 µM]
Cc1cc(C(=O)N[C@H](C)c2onc(-c3ccc(F)cc3)c2C(=O)O)c(C)o1	25%[44.1 µM]
O=C1COc2cc(C(=O)NC3CC(c4nnc(CO)n4C4CC4)C3)ccc2N1 (stereo not drawn)	6.3µM*
C=C[C@H]1CN2CC[C@H]1C[C@@H]2CNCc1ccc(N(C)C)cc1	i
Cc1cc(C)c(NC(=O)Nc2ccc3snnc3c2)c(C)c1	i
CS(=O)(=O)N(Cc1cccnc1)C1CN(C(=O)NCc2ccccc2)C1	-4%
CN(C)[C@@H]1CO[C@H](CNC(=O)CC(C)(C)C)[C@H]1O	11%[44.1 µM]
COc1ccc(CN(C)Cc2ccncc2C)c(OCC(O)CN2CCCC2)c1 (stereo not drawn)	2.8µM*
CCCCCOC(=O)c1ccc(Nc2nc(C(=O)OCC)nc3ccccc23)cc1	5%
O=C1[C@H]2CN(Cc3ccc(F)cc3Cl)C[C@H]2C(=O)N1Cc1ccc2c(c1)OCO2	-2%
CCc1nnc(SCC(=O)Nc2ccc(OC)c(OC)c2)c2cc3occc3n12	1%
SMILES	Pf Dd2 inh
Cc1noc(C)c1CC(=O)N1CCc2c(c(-c3nncn3C)nn2C)C1	4%
CCOC(=O)C1CCCN(S(=O)(=O)c2cc(Br)cc3c2N(C(C)=O)CC3)C1 (stereo not drawn)	21%
CCOC(=O)c1ccc(Nc2nc(C(=O)OCC)nc3ccccc23)cc1	i
Cc1ccccc1CN1c2ccccc2-c2nc(SCC(=O)c3ccc(Cl)cc3)ncc2S1(=O)=O	16%
COC[C@@H]1CN(C(=O)CCc2c(C)noc2C)C[C@H]1c1ccncc1	1%
COc1ccc2[nH]c(=O)c(CCC(=O)NCCCN3CCCCC3C)cc2c1 (stereo not drawn)	-24%
CNC(=O)CN1CCCC(N2CCN(c3cccc(C(F)(F)F)c3)CC2)C1 (stereo not drawn)	-23%
O=C(c1ccccc1Cl)N1CCCC(c2nn(-c3cccc(Cl)c3)c(=O)[nH]2)C1 (stereo not drawn)	i
COc1ccc(NC(=O)O[C@@H]2CC[C@]3(C)C(CC[C@@H](O)[C@H]3CC(=O)N3CCC[C@H]3CO)[C@]2(C)CO)cc1 (stereo partly drawn)	-21%
Cc1ccsc1C(=O)N1CC(Oc2cccc(-c3nc(-c4ccccc4)no3)c2)C1	18%[5.79 µM]
CC(C)c1noc(-c2cn(C3CCCN(C(=O)c4cccn4C)C3)nn2)n1 (stereo not drawn)	i
CCOc1ccc2c(c1)c(=O)c(S(=O)(=O)c1ccc(C)cc1)cn2Cc1ccccc1Cl	13µM*
COc1ccc(-c2noc(CSc3nnc(Cc4ccccc4)n3-c3ccccc3)n2)cc1OC	-6%
O=C(O)c1ccc(-c2ncc3cnc(C4=CCOCC4)cn23)cc1	-18%[44.1 µM]
CCOc1ccc(CN(C)C2CCOc3ccccc32)cc1 (stereo not drawn)	-10%[44.1 µM]
CN(CCc1noc(C2CC2)n1)C(=O)c1cc(-c2ccc(O)cc2)n[nH]1	-20%
Cc1ccc(N2CC(c3noc(COc4cccc(C)c4)n3)CC2=O)cc1 (stereo not drawn)	-9%
COC(=O)c1c(NC(=O)COc2cccc(C(F)(F)F)c2)sc2c1CCCC2	77%
Cc1ccc(C)c(NC(=O)C(=O)NCCc2csc(-c3ccc(C(F)(F)F)cc3)n2)c1	2%
CCn1c(=O)n(-c2ccc(F)c(Cl)c2)c(=O)c2c3c(sc21)CN(C(C)=O)CC3	-22%
O=C(C1CCC1)N1CCOc2ccc(CN3CCc4ccccc4C3)cc2C1	10µM*
CCn1nc(-c2ccc3c(c2)OCO3)nc1N(C)C	-11%
O=C(c1csc(N2CCN(c3ccccc3)CC2)n1)N1CCN(C2CCCCC2)CC1	i
CCOc1ccccc1C(=O)N(Cc1cc(OC)c(OC)c(OC)c1)C1CCS(=O)(=O)C1 (stereo not drawn)	9%
C#C[C@H]1CN2CC[C@H]1C[C@@H]2CNS(=O)(=O)c1cccs1	8.9µM*
SMILES	Pf Dd2 inh
Cc1oc2c(c1C(=O)N(C)CCc1ccccn1)CN(Cc1cccc(F)c1)CC2	-26%
CCc1ccc(NC(=O)N(Cc2ccc(C)cc2)Cc2cccn2-c2nnc(N3CCCC3=O)s2)cc1	13µM*
CCc1ccc(C(=O)N2CCN(C3(CC)CCN(C(=O)NC)C3)CC2)cc1 (stereo not drawn)	-16%
c1c[nH]c(CNC[C@H]2Cn3cc(-c4ccc5c(c4)OCCCO5)nc3CO2)n1	-14%[44.1 µM]
O=C1CC(c2ccccc2)N(C(=O)CNC(=O)c2ccc3cc[nH]c3c2)CCCCCN1 (stereo not drawn)	10µM*
CCOC(=O)C1=C(CN2CCN(c3ccc(OC)cc3)CC2)NC(=O)NC1c1ccc(Cl)cc1 (stereo not drawn)	-16%
COc1ccc2c(c1)c(=O)c(S(=O)(=O)c1ccc(Cl)cc1)cn2C	-28%
CCOC(=O)c1ccc(NC(=O)CC2C(=O)N(c3ccc(C)cc3)C(=O)N2C2CCCCC2)cc1 (stereo not drawn)	15%
Cc1ccccc1S(=O)(=O)N(C)CC1CCOCC1	26%
COc1ccc(-n2nc(C3CCCN(C(=O)c4cccc(OC)c4)C3)[nH]c2=O)cc1 (stereo not drawn)	-15%
CC(=O)N1CCc2c(sc3c2c(=O)n(Cc2ccccc2)c(=O)n3Cc2ccc(Cl)cc2)C1	-22%
CCOC(=O)C1=C(CN(C)Cc2ccccc2)NC(=O)NC1c1ccc(OC)cc1 (stereo not drawn)	i
Cc1ccc2c(c1)C(C)(c1ccccc1)CC(C)(C)N2C(=O)c1ccc(F)cc1 (stereo not drawn)	5.6µM*
CCOC(=O)C1=C(CN2CCN(c3cccc(Cl)c3)CC2)NC(=O)NC1c1ccc(Cl)cc1 (stereo not drawn)	i
CC(=O)NC[C@H]1C[C@@H]2CCN1C[C@@H]2c1cc(-c2ccc(F)cc2)nc(C)n1	i
CCCN1C(=O)Cc2ccccc2C1C(=O)NCc1ccc(Br)cc1 (stereo not drawn)	i

Bioassay records: PubChem BioAssay, National Center for Advancing Translational Sciences (NCATS)
